Source: PubChem BioAssay (NCI)
About 83,000 compounds went through this panel and 20% of them were active in at least one assay; those are over-represented in the sample as a whole.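 Testing used 96-well plates and a 48-hour single-concentration exposure. Example: -40 means 40% of the starting cells died.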 Values without a mark were called inactive. Active and inactive are the calls of the source. How the source made its calls: active means growth percent below 10; inactive means the rest.

Experiments:
Assay in all cases: NCI-60 one-dose screen, 48 h (100 = growth as untreated, 0 = no growth, -100 = all killed)
Conditions in all cases: 10 µM unless noted
SR leukemia = test system: SR leukemia
RPMI-8226 leukemia = test system: RPMI-8226 leukemia
OVCAR-8 ovarian = test system: OVCAR-8 ovarian
OVCAR-5 ovarian = test system: OVCAR-5 ovarian
OVCAR-4 ovarian = test system: OVCAR-4 ovarian
SK-OV-3 ovarian = test system: SK-OV-3 ovarian
IGROV1 ovarian = test system: IGROV1 ovarian
OVCAR-3 ovarian = test system: OVCAR-3 ovarian
HS 578T breast = test system: HS 578T breast
NCI/ADR-RES ovarian = test system: NCI/ADR-RES ovarian

Compound	growth (SR leukemia)	growth (RPMI-8226 leukemia)	growth (OVCAR-8 ovarian)	growth (OVCAR-5 ovarian)	growth (OVCAR-4 ovarian)	growth (SK-OV-3 ovarian)	growth (IGROV1 ovarian)	growth (OVCAR-3 ovarian)	growth (HS 578T breast)	growth (NCI/ADR-RES ovarian)
Cn1cc(-c2ccc(-c3cn(C)c4ccc(Cl)cc34)[nH]2)c2cc(Cl)ccc21	-13% (active)	7.74% (active)	-5.8% (active)	-14.1% (active)	-57.7% (active)	-53.5% (active)	-45.9% (active)	-84% (active)	-28.6% (active)	-22.5% (active)
O=C(CCl)NNc1nccc(Nc2ccc(S(=O)(=O)Nc3ccncc3)cc2)n1	37.1%	31.3%	60.4%	67.7%	36.8%	90.5%	18.8%	24.2%	49.2%	51%
CCNC(=O)Oc1ccc(/C(=C(/C)Cc2ccc(OC)cc2)c2ccc(OCCN3CCCCC3)cc2)cc1	-32% (active)	22.5%	81.8%	89.6%	75.1%	90.7%	77.7%	74.6%	64.5%	85.1%
CCOC(=O)/C=C1\S/C(=N\Nc2cc(=O)[nH]c3ccccc23)N(c2ccccc2)C1=O	96.6%	112%	100%	101%	84.3%	101%	105%	104%	101%	101%
O=C1Nc2ccccc2/C1=C/c1cccn1C(=O)c1ccc(Cl)s1	27.8%	52.5%	75.3%	66.5%	15.3%		38.6%	38.8%	70.8%	74.3%
CCN1CCN(CCNc2nccc(-c3c(-c4ccc(F)c(OC)c4)nc4sccn34)n2)S1(=O)=O	45.3%	68.7%	77.2%	114%	92%		74.4%	85.5%	77.7%	103%
N=C(N)c1ccc(-c2ccc(-c3ccccc3)s2)cc1	7.19% (active)	-4.15% (active)	38.1%	61.4%	45.8%	85.2%	60.2%	53.7%	87.8%	89.2%
Cc1c2cccnc2c(C)c2c1c1cc(CO)ccc1n2C	14.3%	23.1%	28.6%	2.92% (active)	33.3%	43.1%	4.27% (active)	25.2%	47.6%	24.2%
N#C/C(=C\c1cn(Cc2ccccc2)c2ccccc12)C(=O)Nc1ncc(Cc2ccccc2Cl)s1	8.65% (active)	67.6%	6.09% (active)	-2.57% (active)	-74.6% (active)	9.54% (active)	9.54% (active)	-19.1% (active)	21.7%	15%
O=C(Cc1cccc(OC(F)(F)F)c1)Nc1ccc(CCCCc2nnc(NC(=O)Cc3ccccn3)s2)nn1	41.3%	6.13% (active)	65%	86.7%	76.3%		78.9%	87.3%	79.3%	85.6%
CS(=O)(=O)c1ccc(NC(=O)c2ccccc2)nc1	76.8%	100%	107%		115%	94.1%	111%	110%	98.1%	110%
CC(=O)/C(=C/c1ccc([N+](=O)[O-])cc1)C(=O)c1ccccc1	-0.146% (active)	8.32% (active)	94.4%	112%	93.7%		82.9%	96.5%	92.3%	83.7%
O=C1NC(=O)/C(=C/c2c(-c3ccccc3)nc3sc(COc4ccccc4)nn23)S1	90.2%	84.4%	105%		93.4%	105%	112%	110%	105%	100%
COc1cccc(Nc2ncnc3cc(NC(=O)CCl)ccc23)c1	-23.3% (active)	-44.8% (active)	-36.6% (active)		-59.5% (active)	-15.9% (active)	-64.7% (active)	-82.9% (active)	-15.4% (active)	-26.4% (active)
COc1cc(-c2nc3c(ncc4ccc(=O)n(-c5ccccc5)c43)s2)cc(OC)c1OC	74.5%	52.9%	88.3%	73.5%	72.8%		53.5%	79.7%	52.6%	73.1%
C=CC(=O)Nc1ccc(Nc2nccc(-c3ccc(N4CCCC4)c(C#N)c3)n2)cc1	-3.35% (active)	-10.3% (active)	65.9%		47.3%	8.26% (active)	35.9%	14.1%	-5% (active)	57.2%
CCOC(=O)c1cnc2c(N=Nc3ccc(OC)cc3)c(N)nn2c1N	112%	104%	102%	110%	111%		93.7%	113%	104%	98.9%
COc1ccc2c(c1)CCc1[nH]nc(-c3cc(OC)c(OC)c(OC)c3)c1-2	-26.2% (active)	22.3%	7.98% (active)		45.3%	-7.59% (active)	25.5%	1.01% (active)	23%	
COc1ccc2[nH]cc(-c3nc(-c4c[nH]c5c(Cl)nccc45)cs3)c2c1	18.1%	43.5%	28.9%		68.6%	46.9%	54.7%	75.9%	38.7%	20.7%
CC1(C)N=C(N)N=C(N)N1c1cccc(CCc2ccccc2)c1	28.5%	26.5%	52.6%		72.1%	58.9%	30.3%	22.8%	70.4%	111%
C=C1CC[C@@H]2[C@](C)(COC(C)=O)[C@H](OC(C)=O)CC[C@@]2(C)[C@@H]1CC(Nc1ccc(S(=O)(=O)NC(C)=O)cc1)C1=CCOC1=O (some centres not stated)	2.08% (active)	-16.2% (active)	-18.2% (active)	-40.1% (active)	26.1%		-10% (active)	-87.7% (active)	32.5%	11.9%
CN1CCN(CCOc2ccc(-c3cnc4c(-c5ccc(F)cc5)cnn4c3)cc2)CC1	1.31% (active)	27%	58.1%		49%	93.1%	48.2%	28.4%	56.7%	76.5%
Cc1nn(-c2cc(NC3CCC(O)CC3)c3c(=O)[nH]c(CCC(F)(F)F)cc3c2)c2c1C(=O)CC(C)(C)C2 (configuration not stated)	25.9%	40.7%	52.1%	85.3%	66.8%		55.2%	70%	34.4%	72%
C=C(C)[C@@H]1CC[C@]2(C(=O)N3CCN(C)CC3)CC[C@]3(C)[C@H](CC[C@@H]4[C@@]5(C)CC[C@H](OC(=O)c6ccccc6C(=O)O)C(C)(C)[C@@H]5CC[C@]43C)[C@@H]12	90.5%	96.7%	104%		99.2%	104%	97.9%	110%	94.7%	104%
CC(=O)c1ccc(Nc2nccc(-c3ccc4ccccc4c3)n2)cc1	42.6%	90%	96.6%		105%	99.3%	86.3%	99.3%	86.2%	84%
Nc1[nH]c(=S)nc2oc(-c3ccccc3)c(-c3ccccc3)c12	93.8%	99.8%	101%		97.2%	103%	100%	102%	91.1%	
COc1ccc(/C(C)=C(/c2ccc(OCCCN(C)C)cc2)c2ccc(OC(=O)c3ccccc3)cc2)cc1	9.15% (active)	62.6%	91.6%		99.8%	90.8%	93.6%	69.5%	55.4%	86.4%
Cc1ccc(S(=O)(=O)Oc2ccc3sc4cccc(NCCN(C)C)c4c(=O)c3c2)cc1	-19.4% (active)	-48.2% (active)	-67.3% (active)	-92.4% (active)	-69.8% (active)		-79.6% (active)	-95.4% (active)	-58.3% (active)	-90.7% (active)
